These results are taken from the supplement of paper PMC3842684.

The subject of test [1] is P. falciparum NF54-pfs16-GFP early (I-III) stage gametocytes. The test is described as follows: relative % inhibition of viable gametocyte number; higher = more gametocytocidal. The conditions noted are these: stage: early (I-III) gametocyte, incubation 72 h. In a few lines: (§1)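 Compound was tested in duplicate at 5 or 0.5 µM on magnet-isolated NF54 pfs16-GFP gametocytes, taken either early (I/IIa, day 2) or late (day 8) and plated at 10% parasitaemia, 0.1% haematocrit. Incubation ran 72 h at 37°C, 5% CO2, 5% O2, followed by overnight MitoTracker Red staining and confocal imaging. Relative inhibition, based on counts of elongated GFP objects with above-cut-off MitoTracker signal, was normalised to in-plate vehicle and positive-control wells.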

In test [2] the test system is P. falciparum NF54-pfs16-GFP late (IV-V) stage gametocytes. The test is described as above. The conditions noted are these: stage: late (IV-V) gametocyte, incubation 72 h. In a few lines: as §1

Structures are written as SMILES.

As for `COc1ccc(OC)c(C2C3=C(CC(C)(C)CC3=O)N(c3ccc(Cl)c(Cl)c3)C3=C2C(=O)CC(C)(C)C3)c1`, the relative % inhibition in test [1] (0.5 µM) came out at 13.6%; in test [1] (5 µM), 67.1%; in test [2] (0.5 µM), 13.8%; in test [2] (5 µM), 79.2%.

Take `Cc1ccc(N2C3c4ccccc4N(S(=O)(=O)c4ccc(C)cc4)C2c2ccccc2N3S(=O)(=O)c2ccc(C)cc2)cc1`: the relative % inhibition in test [1] (0.5 µM) stood at 61%; in test [1] (5 µM), 95.1%; in test [2] (0.5 µM), 95%; in test [2] (5 µM), 98.9%.

Turning to `COc1ccc(C(=O)C(CCC(CNC(C)(C)C)C(=O)c2ccc(OC)cc2)CNC(C)(C)C)cc1` (stereo not given), the relative % inhibition in test [1] (0.5 µM) amounted to 62.7%; in test [1] (5 µM) it was 94%; in test [2] (0.5 µM), 10.9%; in test [2] (5 µM), 104%.

On to `O=[N+]([O-])c1ccc(C=NNc2nc3ccccc3[nH]2)cc1`, for which the relative % inhibition in test [1] (0.5 µM) is 26.8%; in test [1] (5 µM), 59.1%; in test [2] (0.5 µM) it was -1.37%; in test [2] (5 µM), -1.1%.

For `OC(Cn1nnc2ccccc21)Cn1c2ccc(Br)cc2c2cc(Br)ccc21` (stereo not given), the relative % inhibition stood at 5.28% in test [1] (0.5 µM), 83.6% in test [1] (5 µM), 18.2% in test [2] (0.5 µM) and 43.4% in test [2] (5 µM).
